The text below walks through data of PubChem BioAssay AID651860 (Broad Institute, 2012).

Molecules are shown by their SMILES. Entries with a potency or affinity are not part of this list. A number with no mark means an inactive call. Active and inactive are the calls of the source.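 Rule for the calls: active = compounds lowering HepG2 cell ATP luminescence with a fitted half-maximal concentration at most twice the top tested dose; inconclusive = flat fit with 30 to 70 percent signal loss, or poor fit; inactive = the rest.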

The assay is described as follows: HepG2 cell cytotoxicity, dose response, cytotoxicity control, luminescence plate reader, powder samples, set 2 (AID 651860). The settings on record: HepG2 viability, CellTiter-Glo ATP luminescence, 48 h; series mostly up to 26 µM; activity change, negative = cytotoxic: at the top concentration. In general terms: ATP-based viability assays read luminescence as a measure of living cells.
For the compound `O=C(NC[C@@H]1c2ccccc2CCN1C(=O)[C@@H]1CCCC[C@@H]1C(=O)O)OCC1c2ccccc2-c2ccccc21`, the “activity change, negative = cytotoxic” value is 19.7%.
Turning to `O=C(O)[C@H]1CCCC[C@H]1C(=O)N1CCc2ccccc2[C@H]1CNc1nc(Cl)nc2ccccc12`, the “activity change, negative = cytotoxic” value was -2.48%.
Still for that read-out and setting: under `O=C(O)[C@@H]1CCCN1C(=O)N1CCc2ccccc2[C@H]1CN1C(=O)c2ccccc2C1=O` stands -13.9%; under `COC(=O)C1CCCCC1C(=O)N1CCc2ccccc2C1CN1C(=O)c2ccccc2C1=O` (centres undefined), -1.95%.
As to `O=C(O)C1CCCCC1C(=O)N1CCc2ccccc2C1CN1Cc2ccccc2C1=O` (centres undefined), the “activity change, negative = cytotoxic” value is -6.56%.
Same read-out and setting: under `O=C(O)[C@H]1CCCC[C@H]1C(=O)N1CCc2ccccc2[C@H]1CNS(=O)(=O)c1ccc([N+](=O)[O-])cc1` stands -11.1%; under `CCOC(=O)C(C(=O)OCC)c1nc(NS(=O)(=O)c2c(C)cc(C)cc2C)c2ccccc2n1`, 2.58%; under `O=C1c2ccccc2C(=O)N1C[C@@H]1c2ccccc2CCN1C(=O)C1CCCCC1`, -16.3%.
The same measure, in the same setting: under `O=C(O)C1CCCCC1C(=O)N1CCc2ccccc2[C@H]1C(=O)NCCc1ccccc1` (some centres undefined) stands -10.2%; under `Cc1cc(C)c(S(=O)(=O)Nc2nc(NCCO)nc3ccccc23)c(C)c1`, -0.961%; under `O=C(O)[C@H]1CCCC[C@H]1C(=O)N1CCc2ccccc2[C@H]1CNS(=O)(=O)c1ccccc1`, -11%.
On the same count and under the same terms, under `O=C(Oc1cc(CN2C(=O)c3ccccc3C2=O)c2ccccc2[n+]1[O-])c1cccc(Cl)c1` stands -8.9%.
Consider `O=C(NCCc1ccccc1)c1ccccc1C(=O)NC[C@@H]1c2ccccc2CCN1C(=O)C1CCCCC1C(=O)O` (some centres undefined), for which the “activity change, negative = cytotoxic” value was 3.84%.
Still for that read-out and setting: under `C=CC(=O)NC[C@@H]1c2ccccc2CCN1C(=O)[C@@H]1CCCC[C@@H]1C(=O)O` stands 9.58% [at 12 µM]; under `Cc1cc(C)c(S(=O)(=O)Nc2nc(N(C)C)nc3ccccc23)c(C)c1`, -10.1%.
Still for that read-out and setting: under `O=C(NC[C@@H]1c2ccccc2CCN1C(=O)[C@@H]1CCCC[C@@H]1C(=O)O)c1ccccc1` stands -9.07%; under `O=C(O)C1CCCCC1C(=O)NCC1c2ccccc2CCN1C(=O)Cc1ccccc1` (centres undefined), 7.56%; under `O=C(NC[C@@H]1c2ccccc2CCN1C(=O)[C@@H]1CCCC[C@@H]1C(=O)O)c1ccccc1CO`, -0.395%.
Same read-out and setting: under `COC(=O)C(C(=O)OC)c1cc(NS(=O)(=O)c2c(C)cc(C)cc2C)c2ccccc2c1O` stands -3.99%; under `CC(C)CNc1nc(NS(=O)(=O)c2ccccc2)c2ccccc2n1`, -10.5%; under `O=C(O)C1CCCCC1C(=O)N1CCc2ccccc2C1CN1C(=O)c2ccccc2S1(=O)=O` (centres undefined), -4.19%.
Consider `Cc1ccc(S(=O)(=O)NC(=O)[C@@H]2c3ccccc3CCN2C(=O)[C@@H]2CCCC[C@@H]2C(=O)O)cc1`, for which the call was inactive.
Regarding `C[C@@H](NC(=O)C1CCCC[C@H]1C(=O)O)c1ccccc1` (mixture of isomers), the “activity change, negative = cytotoxic” value was 0.345%.
`COC(=O)[C@@H]1CCCC[C@@H]1C(=O)N1CCc2ccccc2[C@H]1CN1C(=O)c2ccccc2C1=O`: the “activity change, negative = cytotoxic” value is -4.15%.
Same read-out and setting: under `O=C(NCCCN1CCOCC1)c1ccccc1C(=O)NC[C@@H]1c2ccccc2CCN1C(=O)C1CCCCC1C(=O)O` (some centres undefined) stands -16.8%; under `O=C(O)/C=C\C(=O)N1CCc2ccccc2C1CN1C(=O)c2ccccc2C1=O` (centres undefined), 3.21%; under `CC(=O)Nc1cc(NS(=O)(=O)c2c(C)cc(C)cc2C)c2ccccc2c1O`, 7.31%.
Still for that read-out and setting: under `O=C(O)[C@H]1C2C=CC(C2)[C@H]1C(=O)N1CCc2ccccc2C1CN1C(=O)c2ccccc2C1=O` (some centres undefined) stands -3.78%; under `O=S(=O)(Nc1nc(NCC2CCCCC2)nc2ccccc12)c1ccccc1`, 14%.
Still for that read-out and setting: under `O=C(NC[C@@H]1c2ccccc2CCN1C(=O)[C@@H]1CCCC[C@@H]1C(=O)O)c1ccc(CCl)cc1` stands -0.926%; under `O=C(O)[C@H]1CCCC[C@H]1C(=O)N1CCc2ccccc2C1CCN1C(=O)c2ccccc2C1=O` (some centres undefined), 3.26%; under `C[C@H](NC(=O)C1CCCC[C@H]1C(=O)O)c1ccccc1` (mixture of isomers), -5.04%.
Regarding `Cc1cc(C)c(S(=O)(=O)Nc2cc(C(C(=O)OCc3ccccc3)C(=O)OCc3ccccc3)c(O)c3ccccc23)c(C)c1`, the “activity change, negative = cytotoxic” value was -14.8%.
Turning to `CCOC(=O)C(C(=O)OCC)c1cc(CNS(=O)(=O)c2ccc(C)cc2C)c2ccccc2n1`, the “activity change, negative = cytotoxic” value was -9.04%.
